# Laboratory results as given in PubChem BioAssay AID449739 (Vanderbilt High Throughput Screening Facility, 2010).
# Screen size: about 100,000 compounds; about 4,200 (4.2%) were called active.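 Rule for the calls: active = single-dose well whose peak fluorescence ratio is a statistical outlier from its plate by either plate-standardised score or position-corrected B-score; inactive = the rest.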 The entries come from a sample that favours actives as a whole.
# Target: Voltage-dependent T-type calcium channel subunit alpha-1H (Homo sapiens) (UniProt O95180)
# Sequence (O95180 whole entry, looked up): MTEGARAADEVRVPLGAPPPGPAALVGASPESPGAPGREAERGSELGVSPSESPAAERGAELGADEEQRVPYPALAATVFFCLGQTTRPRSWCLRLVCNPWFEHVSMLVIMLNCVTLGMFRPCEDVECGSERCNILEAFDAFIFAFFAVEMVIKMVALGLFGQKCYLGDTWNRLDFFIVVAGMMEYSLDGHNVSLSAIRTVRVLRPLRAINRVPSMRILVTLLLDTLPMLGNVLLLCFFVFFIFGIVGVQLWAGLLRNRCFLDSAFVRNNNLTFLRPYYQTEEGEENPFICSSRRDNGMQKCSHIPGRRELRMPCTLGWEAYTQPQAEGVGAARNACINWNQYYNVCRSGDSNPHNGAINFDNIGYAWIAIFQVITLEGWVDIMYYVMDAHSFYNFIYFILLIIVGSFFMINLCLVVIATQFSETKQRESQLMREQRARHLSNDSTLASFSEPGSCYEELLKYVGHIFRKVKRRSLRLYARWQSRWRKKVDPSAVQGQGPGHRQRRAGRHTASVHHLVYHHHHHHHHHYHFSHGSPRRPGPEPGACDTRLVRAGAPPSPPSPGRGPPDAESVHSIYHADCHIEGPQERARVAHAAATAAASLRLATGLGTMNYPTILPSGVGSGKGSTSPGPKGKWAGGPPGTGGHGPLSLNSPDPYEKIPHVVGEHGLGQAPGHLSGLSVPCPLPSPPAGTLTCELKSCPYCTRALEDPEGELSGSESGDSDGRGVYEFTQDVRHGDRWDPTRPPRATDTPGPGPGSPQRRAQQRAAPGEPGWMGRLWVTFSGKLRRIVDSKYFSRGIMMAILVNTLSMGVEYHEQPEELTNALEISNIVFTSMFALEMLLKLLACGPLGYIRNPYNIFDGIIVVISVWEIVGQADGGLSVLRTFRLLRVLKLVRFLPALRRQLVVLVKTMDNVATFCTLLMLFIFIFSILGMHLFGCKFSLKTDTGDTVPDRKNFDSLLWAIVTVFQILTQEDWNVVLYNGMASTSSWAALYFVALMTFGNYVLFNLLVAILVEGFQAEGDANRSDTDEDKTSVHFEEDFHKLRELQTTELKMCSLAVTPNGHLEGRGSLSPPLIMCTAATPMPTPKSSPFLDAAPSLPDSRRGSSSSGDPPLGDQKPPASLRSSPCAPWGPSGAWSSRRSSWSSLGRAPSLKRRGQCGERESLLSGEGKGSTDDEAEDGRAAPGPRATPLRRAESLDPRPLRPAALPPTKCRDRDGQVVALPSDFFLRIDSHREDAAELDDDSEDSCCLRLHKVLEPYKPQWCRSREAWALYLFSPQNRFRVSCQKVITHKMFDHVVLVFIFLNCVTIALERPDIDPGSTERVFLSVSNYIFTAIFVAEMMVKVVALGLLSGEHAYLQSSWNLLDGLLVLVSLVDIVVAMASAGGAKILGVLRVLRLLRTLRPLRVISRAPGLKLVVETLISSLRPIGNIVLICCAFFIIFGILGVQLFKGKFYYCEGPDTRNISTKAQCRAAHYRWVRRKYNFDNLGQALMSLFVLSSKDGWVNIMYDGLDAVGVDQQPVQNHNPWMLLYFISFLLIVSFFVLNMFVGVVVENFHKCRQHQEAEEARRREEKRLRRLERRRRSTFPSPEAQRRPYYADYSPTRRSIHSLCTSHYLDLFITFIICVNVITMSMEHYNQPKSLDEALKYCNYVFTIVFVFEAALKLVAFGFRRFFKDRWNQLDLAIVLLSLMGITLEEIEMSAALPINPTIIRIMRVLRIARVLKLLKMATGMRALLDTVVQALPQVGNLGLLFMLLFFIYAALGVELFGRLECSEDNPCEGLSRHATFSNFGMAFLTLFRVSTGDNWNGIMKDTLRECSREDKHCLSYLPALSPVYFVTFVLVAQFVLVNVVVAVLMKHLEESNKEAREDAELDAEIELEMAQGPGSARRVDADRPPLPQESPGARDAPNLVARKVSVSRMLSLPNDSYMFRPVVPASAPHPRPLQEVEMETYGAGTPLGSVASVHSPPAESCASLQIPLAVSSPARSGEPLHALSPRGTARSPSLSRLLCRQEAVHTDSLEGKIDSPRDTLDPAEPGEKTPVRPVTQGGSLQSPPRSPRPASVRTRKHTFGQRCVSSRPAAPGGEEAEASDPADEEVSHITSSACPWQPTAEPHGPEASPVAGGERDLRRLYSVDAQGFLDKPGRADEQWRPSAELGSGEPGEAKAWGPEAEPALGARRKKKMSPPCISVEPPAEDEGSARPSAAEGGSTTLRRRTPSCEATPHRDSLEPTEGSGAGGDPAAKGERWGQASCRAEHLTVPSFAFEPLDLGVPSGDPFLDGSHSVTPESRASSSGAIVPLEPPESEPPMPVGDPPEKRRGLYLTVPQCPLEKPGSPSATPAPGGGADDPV
# Assay: Cav3.2 calcium influx blockers – cell-based, Fluo-4 calcium fluorescence, FDSS, MLSMR library, primary screen (AID 449739)
# Conditions: Cav3.2-expressing cells, at 10 µM, active compounds read low
row,Compound,B-score
1,COc1ccc(Nc2nc(Cl)nc(NCc3ccco3)n2)cc1,-0.534 (inactive)
2,COC(=O)Cc1nc2ccccc2[nH]1,0.0867 (inactive)
3,O=C(NCCc1ccccc1)/C(=C\c1ccc([N+](=O)[O-])cc1)NC(=O)c1ccccc1,0.653 (inactive)
4,Cc1ccc(SCC2=NNC(=O)C2)cc1,-0.242 (inactive)
5,COc1ccc(C(=O)Nc2ccc(S(=O)(=O)NC(C)C)cc2)cc1,1.46 (inactive)
6,O=C(CN1CCN(c2ccc(F)cc2)CC1)Nc1cccc(C(F)(F)F)c1,-5.59 (active)
7,O=C(CN1CCN(C2CCCCC2)CC1)Nc1ccccc1N1CCCCC1,-0.124 (inactive)
8,COc1ccc(OC)c2sc(NC(=O)C3COc4ccccc4O3)nc12 (configuration not stated),-4.42 (active)
9,COc1ccc(N2CCN(C(=O)CCc3nc(-c4ccc(C)cc4)no3)CC2)cc1,-3.49 (active)
10,C=CC(COCc1ccccc1)N(Cc1ccccc1)S(=O)(=O)c1ccccc1Br (configuration not stated),-0.978 (inactive)
11,CC(/C=C/C1(O)C(C)CC(=O)CC1(C)C)OC1OC(CO)C(O)C(O)C1O (configuration not stated),0.424 (inactive)
12,CCCCCCCCOC1OC(CO)C(O)C(O)C1NC(C)=O (configuration not stated),0.195 (inactive)
13,CCO[C@@H]1OC(C(=O)NCc2nc3ccccc3[nH]2)=C[C@H](C2CCCCC2)[C@H]1CCCO,-0.192 (inactive)
14,COc1ccc(C[C@H]2CN3C(=NC[C@H]3C)N2CCNC(=O)CCC2CCCCC2)cc1,-0.267 (inactive)
15,Cc1c(NC(=O)CCCOc2ccccc2)cccc1[N+](=O)[O-],-0.161 (inactive)
16,O=C(NCc1ccco1)c1ccc(Cn2c(=O)c3sccc3n(Cc3ccc(F)cc3)c2=O)cc1,-3.42 (active)
17,O=C(Nc1ccccc1)N1CCN(Cc2ccccc2)CC1,0.4 (inactive)
18,COC/C=C/C1=CC2=CC(=O)C(C)(OC(=O)CCC(=O)OC)C(=O)C2=CO1 (configuration not stated),-0.853 (inactive)
19,C1=C(CCNc2ncnc3c2cnn3-c2ccccc2)CCCC1,-0.0964 (inactive)
20,COc1ccccc1-c1n[nH]c2c1[C@H](C)CC[C@H]2C(C)C,-2.06 (inactive)
21,CCS(=O)(=O)n1nc(-c2ccc(OC)cc2)nc1SC,-0.316 (inactive)
22,CC(C)C(NS(=O)(=O)c1cccs1)C(=O)Nc1nc(C(C)(C)C)cs1 (configuration not stated),-3.54 (inactive)
23,Cc1ccc(N2C(=O)C(Cc3ccccc3)NC2=S)cc1 (configuration not stated),0.262 (inactive)

row,Compound,B-score
1,CCOc1ccc(C2=CC(c3ccccc3)n3ncnc3N2)cc1 (configuration not stated),-0.0885 (inactive)
2,CN(C)c1ccc(NC(=S)N(CCc2ccccc2)C2CC(=O)N(c3c(Cl)cccc3Cl)C2=O)cc1 (configuration not stated),-7.09 (active)
3,CCCCn1ccnc1C(=O)c1cccc(S(=O)(=O)N2c3ccccc3CC2C)c1 (configuration not stated),-5.72 (active)
4,CCOc1ccccc1N(CC(=O)NC1CCCCC1)C(=O)CCCC(=O)Nc1ccccn1,-8.92 (active)
5,NS(=O)(=O)c1cccnc1Nc1cccc(Cl)c1,-0.12 (inactive)
6,COC(=O)c1ccc(NC(=O)CN(c2ccc(C)cc2)S(=O)(=O)c2c(C)n[nH]c2C)cc1,-2.02 (inactive)
7,O=C(CN1CCN(C(=O)c2ccco2)CC1)Nc1ccc(Cl)c(C(F)(F)F)c1,-6.28 (active)
8,COc1ccc(SCc2noc(C(=O)NCC3CCCO3)c2C(=O)O)cc1 (configuration not stated),1.72 (inactive)
9,CC(NC(=O)c1cc(-c2ccccc2)on1)c1ccccc1 (configuration not stated),0.962 (inactive)
10,COCc1cc(C)nc2sc(C(=O)NC3CCCCC3)c(N)c12,-0.0172 (inactive)
11,O=C(/C=C\NCC(=O)c1ccccc1)c1ccccc1,0.368 (inactive)
12,CCn1c(Cc2ccccc2)nnc1SCC(=O)Nc1ccccc1,0.0752 (inactive)
13,Cc1[nH]n(-c2cccc(Cl)c2)c(=O)c1/C=N/n1c(C)nc2ccccc2c1=O,-5.96 (active)
14,COc1ccc(N2CCN(C(c3cc4ccc(C)cc4[nH]c3=O)c3nnnn3C3CCCC3)CC2)cc1 (configuration not stated),-2.59 (inactive)
15,O=C(CCNS(=O)(=O)c1ccccc1C(F)(F)F)NCc1ccc2c(c1)OCO2,-0.223 (inactive)
16,CCCC(=O)N1CCc2[nH]c3ccccc3c2C1,1.88 (inactive)
17,Cc1cc2nc(C)n(CCCNC(=O)Nc3ccccc3)c2cc1C,-1.52 (inactive)
18,CS(=O)(=O)N(CC(O)Cn1c2ccccc2c2ccccc21)c1cccc2ccccc12 (configuration not stated),1.02 (inactive)
19,O=C(NC1CC1)C1=C[C@H](c2c[nH]c3ccccc23)C[C@H](OCc2ccc(CO)cc2)O1,-0.0426 (inactive)
20,NC(N)=NCCCc1cn(CC(=O)N2CCNCC2)nn1,0.0996 (inactive)
21,Cn1c(=O)c2c(nc(SCC(=O)Nc3ccccc3N3CCCCC3)n2C)n(C)c1=O,-0.936 (inactive)
22,COCC(C)NC(=O)c1ccc(-n2nc(C(F)(F)F)cc2-c2cccs2)cc1 (configuration not stated),-0.0574 (inactive)
23,O=C(NCC(=O)N(Cc1cccs1)C(C(=O)NC1CCCCC1)c1ccco1)c1cccs1 (configuration not stated),-6.73 (active)

row,Compound,B-score
1,CCOc1ccc(S(=O)(=O)n2ccnc2)c2ccccc12,0.109 (inactive)
2,O=C(NCCC1=CCCCC1)C1CCN(Cc2cnn(-c3ccccc3)c2-n2cccc2)CC1,-5.79 (active)
3,CC(C)(C)c1nc2ccccc2c(=O)n1N1C(=O)c2ccccc2C1=O,-0.127 (inactive)
4,CCCCc1nnc(NC(=O)CSc2nc(C)cc(=O)[nH]2)s1,-0.0258 (inactive)
5,Cn1c(C(=O)N2CCC(C(N)=O)CC2)cc2c(=O)n(C)c3ccccc3c21,0.0764 (inactive)
6,CN(c1ccccc1)c1ccc(/C=c2\s/c(=C(/C#N)C(=O)C(C)(C)C)n(Cc3ccco3)c2=O)cc1,-7.8 (active)
7,C/C(=N/NC(=O)c1ccc(NC(=O)c2ccc(F)cc2)cc1)c1ccccc1,0.425 (inactive)
8,COc1ccc(C(c2nnnn2C2CCCCC2)N2CCN(c3ccccc3F)CC2)cc1 (configuration not stated),-6.41 (active)
9,O=C(CCCC(=O)N(CC(=O)NC1CCCC1)Cc1ccccc1Cl)Nc1ccccn1,-1.66 (inactive)
10,NS(=O)(=O)c1ccc(Nc2nc(-c3ccccc3)cs2)cc1,0.0269 (inactive)
11,COCCNC(=O)c1ccccc1-c1nc(-c2ccccc2Cl)no1,-0.0406 (inactive)
12,O=S(=O)(O)c1nc2ccccc2n1Cc1ccc(Cl)cc1,-0.194 (inactive)
13,Cc1cc(C)cc(NC(=O)CSCc2cnn(-c3ccccc3)c2-n2cccc2)c1,-2.22 (inactive)
14,Cn1cnc([N+](=O)[O-])c1Sc1ccccc1,0.333 (inactive)
15,CCCCN=C1N/C(=C\c2ccco2)C(=O)N1c1ccccc1,0.203 (inactive)
16,O=C(Nc1ccccc1)O/N=C1\CCCCC1c1ccc([N+](=O)[O-])cc1[N+](=O)[O-] (configuration not stated),-1.88 (inactive)
17,Cc1sc(NC(=S)NC(=O)c2cccs2)nc1-c1ccc(CC(C)C)cc1,-0.0675 (inactive)
18,COC(=O)c1ccc(Sc2ccc(F)cc2)c(N)c1,-2.9 (inactive)
19,CC1=C(C(=O)Nc2ccccc2)C(c2ccco2)C(C#N)=C(SCC(N)=O)N1 (configuration not stated),-0.16 (inactive)
20,COc1ccc(CNC(=O)C2(CC3CC(c4ccccc4)=NO3)CCN(C(=O)c3cccc(O)c3)CC2)cc1 (configuration not stated),-0.683 (inactive)
21,C=C(C)COc1ccc(-c2n[nH]c(C)c2-c2ccccc2OC)c(O)c1,-1.28 (inactive)
22,CCn1c(SCC(=O)Nc2nc3ccc(OC)cc3s2)nnc1-c1ccoc1C,-3.69 (inactive)
23,O=C(CN1CCN(S(=O)(=O)c2ccc3ccccc3c2)CC1)NC(=O)NC1CCCCC1,-8.92 (active)

row,Compound,B-score
1,c1ccc(CSc2nnc(-c3ccco3)c(-c3ccco3)n2)cc1,0.232 (inactive)
2,CC(C)N(c1ccccc1)c1ncnc(NCCC(=O)O)c1[N+](=O)[O-],0.156 (inactive)
3,Cc1ccc(S(=O)(=O)N(CC(=O)N2CCc3ccccc3C2)c2cccc(Cl)c2)cc1,-5.57 (active)
4,COc1ccc(C(=O)CSc2nnc(COc3ccccc3)n2Cc2ccco2)cc1,-4.51 (active)
5,CNC(=S)N1N=C(c2ccccc2)CC1c1ccc(Br)cc1 (configuration not stated),-7.33 (active)
6,CC1(C)C=C2[C@H]3CC[C@@H]4[C@@]5(C)CCC(=O)C(C)(C)[C@@H]5CC[C@@]4(C)[C@]3(C)CC[C@@]2(C(=O)O)CC1,-0.0499 (inactive)
7,Cc1[nH]c2ccccc2c1C(=O)COC(=O)C(C)C,0.085 (inactive)
8,C=CCn1c(SCc2cc(C(=O)OC)c(C)o2)nnc1-c1ccncc1,0.333 (inactive)
9,COCCn1c(-c2ccc(OC)c(OC)c2)nc2ccccc21,0.414 (inactive)
10,CCCn1c(C)cc(C(=O)COC(=O)c2c(C)nn(-c3ccccc3)c2C)c1C,-3.42 (inactive)
11,COc1c(O)cc2oc(-c3ccc(O)c(O)c3)cc(=O)c2c1O,1.78 (inactive)
12,O=S(=O)(NCc1cccnc1)c1ccc(Cl)nc1,0.0815 (inactive)
13,O=C(CN1C(=O)NC2(CCCC2)C1=O)Nc1ccc(F)c(F)c1F,0.274 (inactive)
14,COc1ccc(-c2nnn(CC(=O)N(CCO)C(C(=O)NC3CCCC3)c3ccc(F)cc3)n2)cc1 (configuration not stated),-1.11 (inactive)
15,O=C(CSc1ncnc2c1cnn2CCc1ccccc1)Nc1ccc(F)cc1,0.0976 (inactive)
16,O=C(COc1ccccc1)NCc1ccc2c(c1)OCO2,-1.91 (inactive)
17,CCC(C)NC(=O)CSC1=Nc2ccccc2C2=NC(CCC(=O)NCc3ccco3)C(=O)N12 (configuration not stated),0.161 (inactive)
18,CCCC(=O)Nc1cc(OCC)c(NC(=O)NC2CCCCC2)cc1OCC,0.0578 (inactive)
19,CC(=O)N1CCN(C(=O)Nc2cccc(C(F)(F)F)c2)CC1,0.454 (inactive)
20,O=C(NCc1ccccc1)[C@H]1C[C@@H]1[C@H](NP(=O)(c1ccccc1)c1ccccc1)c1ccccc1,-4.19 (active)
21,C#CCOCCOCCOCCNc1nc(N2CCN(C(=O)[C@H](Cc3ccc(O)cc3)n3cc(C(N)CC(C)C)nn3)CC2)nc(N2CCN(C(=O)[C@H](CCC(=O)O)n3cc(C(N)[C@H](C)CC)nn3)CC2)n1 (some centres not stated),-0.0524 (inactive)
22,O=C(NCc1ccco1)c1ccc(CS(=O)(=O)Cc2ccc(F)cc2)o1,1.27 (inactive)
23,c1ccc(-c2ccnc3nc(-n4cccc4)nn23)cc1,0.354 (inactive)
